Source: PubChem BioAssay AID485344 (National Center for Advancing Translational Sciences (NCATS), 2010)
In all, about 340,000 compounds went through this assay and about 6,900 (2%) were called active. The list comes from a sample in which actives are over-represented; it also holds similar structures and randomly drawn compounds. A number with no mark means an inactive call. Rule as the data show it: active = inhibition above about 30%; inactive = below that, where a call was filed.

target: D(2) dopamine receptor (Homo sapiens) (UniProt P14416); assay: HTS Assay for Allosteric Antagonists of the Human D2 Dopamine Receptor: Primary Screen for Antagonists; settings: HEK293 TREx D2 cells, calcium flux, dopamine EC80; at 10 µM; hits give high values; also: 0% is about no effect
Procedure, shortened: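 Cells plated overnight at 30 C with tetracycline; no-wash calcium dye, 30–90 min RT; 10 s baseline; compound pinned; 180 s read; EC80 dopamine added; another 180 s read.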

Sequence of D(2) dopamine receptor (Homo sapiens) (P14416 whole entry, looked up): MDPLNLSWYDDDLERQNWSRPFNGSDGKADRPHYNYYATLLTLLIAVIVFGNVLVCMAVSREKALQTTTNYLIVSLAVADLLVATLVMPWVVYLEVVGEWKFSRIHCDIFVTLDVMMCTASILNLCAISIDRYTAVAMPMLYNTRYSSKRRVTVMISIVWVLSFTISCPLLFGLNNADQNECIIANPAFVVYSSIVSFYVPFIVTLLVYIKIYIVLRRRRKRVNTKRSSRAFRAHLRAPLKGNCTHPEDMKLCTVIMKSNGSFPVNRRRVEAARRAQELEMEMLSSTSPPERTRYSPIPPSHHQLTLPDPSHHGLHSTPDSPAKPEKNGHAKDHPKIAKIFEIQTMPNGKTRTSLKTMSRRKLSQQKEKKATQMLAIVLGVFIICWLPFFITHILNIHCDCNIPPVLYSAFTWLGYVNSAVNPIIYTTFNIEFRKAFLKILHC

| Structure (SMILES) | inhibition |
| --- | --- |
| Cc1[nH]c2ccccc2c1C(=O)C(C)Sc1nnc(C2CC2)o1 (stereo unspecified) | -40.9% |
| CCc1ccccc1OCC(=O)Nc1ccc(C)c(S(=O)(=O)N2CCCCCC2)c1 | -4.67% |
| COc1ccc(C(=O)NCc2ccc(Cl)cc2)cc1S(=O)(=O)N1CCCC1 | -28.1% |
| O=C(COC(=O)c1c(Cl)cccc1Cl)Nc1cccc(S(=O)(=O)NC2=NCCCCC2)c1 | -9.77% |
| COc1ccc(-c2nc3ccccc3c(=O)n2CCc2ccc(O)cc2)cc1 | -13.4% |
| Cc1nc(N)nc(SCc2ccc([N+](=O)[O-])cc2)c1N | 12.4% |
| O=C(O)c1ccccc1C(=O)Nc1ccccc1[N+](=O)[O-] | 7.04% |
| Oc1ccc(CN2CCN(c3ncccn3)CC2)cc1 | 84.3% (active) |
| Cc1cc(F)ccc1NC(=S)NCCc1ccccc1 | -0.203% |
| Cc1ccc(NC(=O)Cn2c(C)csc2=O)cc1 | -14.9% |
| Cc1cccc(C(=O)OC(C)CN2CCCC2)c1 (stereo unspecified) | -14% |
| CC(C)(C)n1ncc2c(=O)n(Cc3c(Cl)cccc3Br)cnc21 | -6.49% |
| CCc1ccccc1NC(=S)N(CCN1CCCCCC1)Cc1ccco1 | -0.524% |
| CCOC(=O)c1sc2nc(SC)nc(-c3ccccc3)c2c1N | 30.8% (active) |
| COc1ccc(Cn2c(=S)[nH]c3cc(C(=O)NCCCN4CCOCC4)ccc3c2=O)cc1 | 35.6% (active) |
| Cc1ccc(C(CC(=O)O)NC(=O)c2ccc(S(=O)(=O)N3CCCC3)cc2)cc1 (stereo unspecified) | 8.12% |
| CCn1nc(C(=O)NNC(=O)C2CSC3(C)CCC(=O)N23)c2ccccc2c1=O (stereo unspecified) | -19.4% |
| COc1ccc(OCCCC(=O)Nc2cccc(S(=O)(=O)N3CCCCCC3)c2)cc1 | -0.774% |
| Cc1cc(S(=O)(=O)NC2CCCCC2)ccc1OCC(=O)NCc1cccnc1 | -3.46% |
| CN1CCC(N(C)S(=O)(=O)c2ccc(NC(=O)c3cccc(C#N)c3)cc2)CC1 | -21.6% |
| O=C(O)Cc1sc(-c2ccc(C(=O)O)cc2)nc1-c1ccccc1 | 32.7% (active) |
| Cc1ccc(NC(=O)COc2coc(CN3CCc4ccccc4C3)cc2=O)cc1Cl | -2.55% |
| CCOC(=O)CNC(=O)CSc1nnc(-c2cccc(OC)c2)n1CC | -19.1% |

| Structure (SMILES) | inhibition |
| --- | --- |
| COc1cccc(NC(=O)COC(=O)/C=C/c2ccco2)c1 | 13.2% |
| COc1ccc(NC(=O)CSc2nnc(C3CC3)n2C)cc1S(=O)(=O)N1CCCCC1 | -7.07% |
| CCOc1ccc(C(=O)CCC(=O)Nc2ccncc2)cc1 | -7.41% |
| CC(=O)c1ccccc1NC(=O)C1CC(=O)N(c2ccc3c(c2)OCCO3)C1 (stereo unspecified) | -6.21% |
| Cc1ccc(C)c(OCCC(=O)OCC(=O)c2ccc3c(c2)NC(=O)CO3)c1 | -0.691% |
| COCc1c(C(=O)OCC(=O)Nc2ccc(OC(F)F)cc2)oc2ccccc12 | -10.8% |
| COc1ccc(NC(=O)C(=O)NCC(c2ccco2)N2CCc3ccccc3C2)cc1 (stereo unspecified) | -3.07% |
| COc1ccc(C2CC(=O)Oc3ccc(C(C)(C)C)cc32)cc1 (stereo unspecified) | 40.2% (active) |
| COc1cc(C(=O)NC2CCN(Cc3ccccc3)CC2)cc(Cl)c1OC(C)C | 47.6% (active) |
| CCn1c(C)c(C)c2cc(C(=O)N3CCN(c4cccc(C)c4C)CC3)ccc21 | 35.7% (active) |
| Cc1ccc(N(CC(O)CN2CCCC2)S(=O)(=O)c2ccccc2)cc1 (stereo unspecified) | -18.8% |
| Cc1nc2ccccc2n1CC(O)c1ccccc1 (stereo unspecified) | 2.64% |
| CCCn1nc(C(=O)NNC(=O)CSCC(=O)Nc2cc(C)on2)c2ccccc2c1=O | 5.99% |
| Cc1c(CC(=O)N2CCN(C(=O)C3COc4ccccc4O3)CC2)c(=O)oc2c(O)c(O)ccc12 (stereo unspecified) | 60% (active) |
| COc1ccc([C@H]2CC(=O)C=C(c3ccc(OC(F)(F)F)cc3)C2)cc1OC | 10.4% |
| COc1cc(CN2CCCN(C)CC2)c([N+](=O)[O-])cc1OC | 24.2% |
| CC(Sc1nnc(C2CC2)n1C1CC1)C(=O)Nc1ccc(C(N)=O)cc1 (stereo unspecified) | -13.1% |
| OC(COc1ccc(F)cc1Cl)CN1CCc2ccccc2C1 (stereo unspecified) | 68.3% (active) |
| CCCc1ccc(C(=O)COC(=O)CN2C(=O)NC3(CCCCC3C)C2=O)cc1 (stereo unspecified) | -19.2% |
| Cc1cccc(N2CCN(Cc3c(C)n(C)n(-c4ccccc4)c3=O)CC2)c1C | 41.2% (active) |
| CCOc1ccc(NC(=O)CN(C)C(=O)Cn2c(=O)cnc3ccccc32)cc1OCC | 6.33% |
| Cc1cccc(-n2c(Cc3cc(=O)[nH]c(=O)[nH]3)nnc2SCC(=O)Nc2cccc(C(F)(F)F)c2)c1 | 36.6% (active) |
| c1ccc(-c2cnc(CN3CCN(c4ccccc4)CC3)o2)cc1 | 77.7% (active) |

| Structure (SMILES) | inhibition |
| --- | --- |
| COc1ccc(F)c(-c2nc(CN3CCC(c4ccccc4)CC3)c(C)o2)c1 | 93.5% (active) |
| C/C(=N\N(C)C)c1ccc(OCCOc2ccc([N+](=O)[O-])cc2)cc1 | 33.5% (active) |
| CCc1nnc(NC(=O)CSc2nnc(-c3ccncc3)n2Cc2ccccc2)s1 | 30.7% (active) |
| Cc1ccc(S(=O)(=O)N2CCN(C(=O)CSc3cc(C)ccc3C)CC2)c(C)c1 | 12.2% |
| COc1cc(/C=C/C(=O)N2CCc3ccccc3C2)cc(OC)c1OC | -15.7% |
| COc1ccc(S(=O)(=O)Nc2cc(C)on2)cc1NC(C)=O | 15.7% |
| COc1ccc(CC2(CO)CCN(Cc3cnn(C)c3)CC2)cc1 | -4.17% |
| CC1CN(CCOc2ccccc2[N+](=O)[O-])CC(C)O1 (stereo unspecified) | 1.8% |
| CC(C)Oc1ccc(C(=O)NCC(=O)Nc2ccc3c(c2)CCC3)cc1 | -1.68% |
| CC(C)N(Cc1nnc(-c2ccccc2Br)o1)C(=O)c1cc(Cl)nc2ccccc12 | -0.847% |
| Cc1ccn2c(=O)nc(SCC(=O)NCc3ccc(F)cc3)nc2c1 | 17.8% |
| COc1ccccc1CNC(=O)COC(=O)c1sc(C)nc1C | 16.2% |
| O=C(CSc1ccccc1)Nc1cccc(S(=O)(=O)N2CCCCC2)c1 | 0.706% |
| O=[N+]([O-])c1cc(S(=O)(=O)NCCc2ccccn2)ccc1Cl | 9.65% |
| CCCCC/C=C/C1=CC(=O)C[C@H](c2ccc(Cl)cc2)C1 | 3.21% |
| CN(C)CCn1c2c(c(SCC(=O)NCc3ccccc3)nc1=O)CCC2 | -8.18% |
| COC(c1ccccc1)c1nnc(CCC(=O)N2CCN(CCOc3ccccc3)CC2)o1 (stereo unspecified) | -8.4% |
| Clc1cccc(Cl)c1OCCOCCNCc1ccccc1 | 53% (active) |
| Cc1ccsc1C(=O)NC1CCCCC1C (stereo unspecified) | -11.1% |
| O=C(COC(=O)C1(c2ccc(F)cc2)CCCC1)N1CCNC1=O | 7.82% |
| CC(C)(C)OC(=O)N1CCC(NC(=O)c2[nH]cnc2C(=O)N[C@@H](Cc2ccccc2)C(=O)OCc2ccccc2)CC1 | 20.4% |
| CN(CC(=O)NC1CCCCC1)S(=O)(=O)c1ccc(Br)s1 | 3.02% |
| CCn1c(SCC(=O)NNC(=O)c2ccc(OC)cc2)nnc1C(C)C | -19.3% |

| Structure (SMILES) | inhibition |
| --- | --- |
| CCOc1ccc(NS(=O)(=O)c2ccc(Cl)c(C(=O)N(C)Cc3cccnc3)c2)cc1 | 10.8% |
| C=CCN1C(=O)C(O)(CC(=O)c2ccccn2)c2ccccc21 (stereo unspecified) | 3.67% |
| CC(OC(=O)CNC(=O)c1ccc(Cl)c([N+](=O)[O-])c1)C(=O)NCc1ccco1 (stereo unspecified) | 26.5% |
| COc1ccc(C2CC(c3cccs3)=NN2C(=O)CSc2nnc(N)s2)cc1OC (stereo unspecified) | -3.75% |
| O=C(CN1CCN(C/C=C/c2ccccc2)CC1)Nc1ccc(F)cc1F | 6.36% |
| COc1ccc(N2CCN(Cc3nnc(-c4ccccc4)o3)CC2)cc1 | 9.11% |
| O=C(NCc1ccccc1CN1CCCC1)C1CCN(S(=O)(=O)c2ccc(Cl)cc2)CC1 | 9.19% |
| CC1CC(C)CN(CC(=O)Nc2ccc(S(N)(=O)=O)cc2)C1 (stereo unspecified) | -1.67% |
| C[C@H](NC(=O)c1ccccc1)C(=O)OCC(=O)c1c[nH]c2ccccc12 | -14% |
| CC(=O)Nc1ccc(NC(=O)CCN2C(=O)C3CC=CCC3C2=O)cc1 (stereo unspecified) | 16.4% |
| CCn1nc(C)c(CN2CCN(Cc3ccc(OC)c(C)c3C)C(CCO)C2)c1C (stereo unspecified) | -7.65% |
| CC1CN(C2CCCCC2)c2nc3c(c(=O)n(C)c(=O)n3C)n2C1 (stereo unspecified) | 38.7% (active) |
| O=C(Nc1ccc2cn[nH]c2c1)c1ccc(S(=O)(=O)N2CCOCC2)cc1 | 30.5% (active) |
| Cc1cc(C(=O)COc2ccc(Br)cc2F)c(C)n1C1CC1 | -10.6% |
| CC1CCCCC1NC(=O)NC(=O)COC(=O)C1=NN(c2ccccc2)C(=O)CC1 (stereo unspecified) | -16.5% |
| Cc1ccc(NC(=O)c2cccc(S(=O)(=O)N3CCCc4ccccc43)c2)nc1 | 7.09% |
| O=C(CCc1ccccc1)NNC(=O)c1ccc(Br)cc1 | -5.25% |
| N#Cc1ccc(C(c2ccc(C#N)cc2)n2cncn2)cc1 | 48.6% (active) |
| O=C(Nc1ccncc1)c1ccc([N+](=O)[O-])cc1Cl | 0.87% |
| CCOC(=O)CCCN1CC(O)=C(c2nc3ccccc3s2)C1=N | 15.9% |
| COC(=O)c1ccc(CSc2nnc(N)s2)o1 | -17.4% |
| CCOc1ncccc1C(=O)OCC(=O)Nc1cccc(S(=O)(=O)N2CCCCCC2)c1 | -2.34% |
